Assay results published in PubChem BioAssay (EPA / NIEHS).
Where “and” joins values, the source holds several entries; their conditions need not be identical. Equal values may be shown once. Results filed as inconclusive are left out. Some compounds were tested as several samples or in several runs, with calls that do not always agree. Calls of active or inactive are those of the source. How the source made its calls, unless noted: active means hit-call score of the fitted dose curve at least 0.9, where 1 is the maximum; inactive means score below 0.9.

Experiments:
[1] = target: Nuclear respiratory factor 1 (Homo sapiens) (UniProt Q16656); assay: ATG_NRF1_CIS: Attagene CIS-FACTORIAL HepG2 Assay for human Nuclear Respiratory Factor 1 (NRF1) Orphan Gene (AID 2282987); settings: HepG2 NRF1 cis-element reporter, Attagene multiplex; actives raise or lower the signal
Summary of the method: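 Endogenous NRF1-driven reporter transcription in transfected HepG2 cells after 24 h treatment. Readout: RT-PCR products, 6-FAM labelled and resolved by capillary electrophoresis; changes fitted both directions relative to DMSO.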

[2] = ATG_NFI_CIS: Attagene CIS-FACTORIAL HepG2 Assay for human Nuclear Factor I (NFI) (AID 2282989); settings: HepG2 cis-regulatory reporter, NFI response element transcription; actives raise or lower the signal
Summary of the method: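 Transient MRTU transfection of HepG2 → 24 h chemical dosing → total RNA, oligo(dT) RT → PCR, 6-FAM primer extension, HpaI cut → capillary electrophoresis. Endpoint fitted bidirectionally relative to DMSO.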

[3] = target: Myc proto-oncogene protein (Homo sapiens) (UniProt P01106); assay: ATG_Myc_CIS: Attagene CIS-FACTORIAL HepG2 Assay for human Myelocytomatosis (Myc) Proto-Oncogene Transcription Factor (AID 2282990); settings: HepG2, Attagene cis-reporter transcription factor activity; actives raise or lower the signal
Summary of the method: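 Read-out: fluorescent reporter mRNA fragments resolved by capillary electrophoresis after RT-PCR. Human HepG2 liver cells carried transfected cis-element reporter units and were dosed for 24 h. Gain or loss of signal fitted relative to DMSO baseline.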

[4] = ATG_NF_kB_CIS: Attagene CIS-FACTORIAL HepG2 Assay for human Nuclear Factor Kappa B (NF-kB) (AID 2282991); settings: HepG2 Attagene cis-factorial NF-kB reporter mRNA; actives raise or lower the signal
Summary of the method: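 Readout is reporter transcript level, gain or loss versus DMSO, measured 24 h post-dose via RT-PCR, fluorescent labelling and capillary electrophoresis. Human HepG2 liver cells carried transiently transfected CIS reporter constructs reflecting endogenous factors.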

[5] = ATG_NRF2_ARE_CIS: Attagene CIS-FACTORIAL HepG2 Assay for human Nuclear Factor Erythroid 2 Related Factor 2 (NFR2) response to Antioxidant Response Elements (ARE) (AID 2282992); settings: HepG2 Attagene ARE/NRF2 reporter, transcription factor activity; actives raise or lower the signal;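 on AC50: reporter mRNA level measured by RT-PCR and capillary electrophoresis fluorescence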
Summary of the method: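 Fluorescence intensity of reporter-specific cDNA fragments, separated by capillary electrophoresis, reflects mRNA induction in transfected HepG2 cells at 24 h. Activity is fitted bidirectionally, DMSO serving as baseline.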

[6] = ATG_Oct_MLP_CIS: Attagene CIS-FACTORIAL HepG2 Assay for human Octamer-Binding Transcription Factor (Oct) (AID 2282993); settings: HepG2 Attagene cis-factorial Oct reporter, mRNA; actives raise or lower the signal
Summary of the method: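 Transient MRTU transfection of HepG2 → 24 h compound treatment → RNA isolation, reverse transcription, PCR → 6-FAM primer extension, HpaI digest → capillary electrophoresis. Activity fitted both directions against DMSO.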

[7] = target: Cellular tumor antigen p53 (Homo sapiens) (UniProt P04637); assay: ATG_p53_CIS: Attagene CIS-FACTORIAL HepG2 Assay for human p53 Transcription Factor (AID 2282994); settings: HepG2 p53 cis-element reporter, Attagene mRNA; actives raise or lower the signal
Summary of the method: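 Transiently transfected HepG2 (multiple cis reporter transcription units); exposure 24 h; reporter RNA via RT-PCR, 6-FAM extension, 2 h HpaI digest at 37 C, CE detection; DMSO baseline.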

[8] = BSK_3C_VCAM1: BioMAP Diversity Plus: 3C Assay for Vascular cell adhesion molecule 1 (VCAM1) Biomarker Activity (AID 2282999); settings: BioMAP 3C HUVEC, VCAM1 ELISA, cytokine-stimulated; actives raise or lower the signal
Summary of the method: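 HUVEC primary cells, 24 h compound exposure; VCAM-1 by ELISA; gain/loss of signal fitted bidirectionally vs DMSO baseline.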

[9] = BSK_4H_Eotaxin3: BioMAP Diversity Plus: 4H Assay for Eotaxin 3 Biomarker Activity (AID 2283000); settings: primary human endothelial cells (HUVEC); actives raise or lower the signal;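 further: CCL26 protein level quantified by ELISA in parallel with SRB cytotoxicity check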
Summary of the method: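 Endothelial primary cells (human umbilical vein) exposed to compound for 24 h. ELISA detection of Eotaxin-3.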

[10] = target: human Peroxisome Proliferator-activated Receptor alpha (PPARa), PPARA (gene 5465) (UniProt Q07869); assay: ATG_PPARa_TRANS: Attagene TRANS-FACTORIAL HepG2 Assay for human Peroxisome Proliferator-activated Receptor alpha (PPARa) (AID 2283001; active means hit-call score of the fitted dose curve at least 0.9, where 1 is the maximum;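 on AC50: potency for gain of reporter signal over DMSO so agonist or activator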)
Summary of the method: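 HepG2, transient MRTU transfection, 24 h treatment. RT-PCR → FAM labelling → capillary electrophoresis. Fit vs DMSO, positive direction.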

[11] = target: human Peroxisome Proliferator-activated Receptor delta (PPARd), PPARD (gene 5467) (UniProt Q03181); assay: ATG_PPARd_TRANS: Attagene TRANS-FACTORIAL HepG2 Assay for human Peroxisome Proliferator-activated Receptor delta (PPARd) (AID 2283002; active means hit-call score of the fitted dose curve at least 0.9, where 1 is the maximum)
Summary of the method: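 Read-out: reporter mRNA induction, quantified by fluorescent RT-PCR products resolved by capillary electrophoresis. Human HepG2 liver cells carried transiently transfected Gal4-UAS reporter constructs with chimeric NR-Gal4 fusions. Cells were dosed for 24 h; DMSO served as baseline.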

[12] = BSK_3C_Proliferation: Cell Proliferation Assessment in the BioMAP Diversity Plus: 3C Assay (AID 2283006); settings: primary human endothelial cells (HUVEC);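 on AC50: potency may reflect either rise or fall in cell number versus DMSO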
Summary of the method: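 Cells (human umbilical vein endothelial, sub-confluent) receive test chemical; after 48 h they are fixed in 10% trichloroacetic acid, stained with 0.1% SRB and read at 560 nm. Activity is referenced to DMSO, fitting increases and decreases.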

[13] = target: Peroxisome proliferator-activated receptor gamma (Homo sapiens) (UniProt P37231); assay: ATG_PPARg_TRANS: Attagene TRANS-FACTORIAL HepG2 Assay for human Peroxisome Proliferator-activated Receptor-gamma (PPARg) (AID 2283007; active means hit-call score of the fitted dose curve at least 0.9, where 1 is the maximum)
Summary of the method: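 After 24 h of chemical exposure, transfected HepG2 cells carrying PPARγ-Gal4 chimera reporter constructs are lysed for RNA. Reporter transcripts are measured by RT-PCR and capillary electrophoresis with fluorescent labelling, and gain of signal is fitted versus DMSO.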

[14] = target: Nuclear receptor subfamily 1 group I member 2 (Homo sapiens) (UniProt O75469); assay: ATG_PXR_TRANS: Attagene TRANS-FACTORIAL HepG2 Assay for human Pregnane X Receptor (PXR) (AID 2283008; active means hit-call score of the fitted dose curve at least 0.9, where 1 is the maximum)
Summary of the method: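 Transient HepG2 transfectants carrying multiplexed reporter transcription units; PXR activity read through a Gal4 chimera. 24 h exposure. RT-PCR/CE fluorescence; upward curve fit referenced to DMSO.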

[15] = BSK_3C_TissueFactor: BioMAP Diversity Plus: 3C Assay for Tissue Factor Biomarker Activity (AID 2282997); settings: BioMAP 3C HUVEC, tissue factor biomarker readout; actives raise or lower the signal
Summary of the method: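 Cells used were primary human umbilical vein endothelial cells. They were dosed with chemical, and after 24 h Tissue Factor was quantified by ELISA. Curves were fitted bidirectionally with DMSO as baseline.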

[16] = read-out: Intercellular Adhesion Molecule 1 (ICAM1), ICAM1 (gene 3383); assay: BSK_3C_ICAM1: BioMAP Diversity Plus: 3C Assay for Intercellular Adhesion Molecule 1 (ICAM1) Biomarker Activity (AID 2283003); settings: primary human endothelial cells (HUVEC); actives raise or lower the signal
Summary of the method: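 Chemicals are dosed onto primary human umbilical vein endothelium (3C system). After 24 h, ICAM-1 is measured by ELISA, and responses are fitted bidirectionally relative to DMSO.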

[17] = target: human Retinoic Acid Receptor gamma (RARg), RARG (gene 5916) (UniProt P13631); assay: ATG_RARg_TRANS: Attagene TRANS-FACTORIAL HepG2 Assay for human Retinoic Acid Receptor gamma (RARg) (AID 2283009; active means hit-call score of the fitted dose curve at least 0.9, where 1 is the maximum)
Summary of the method: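 TRANS format measured activity of exogenous NR-GAL4 fusion (RARg) in transfected HepG2 liver cells after 24 h dosing. Induced reporter RNA was detected by RT-PCR/capillary electrophoresis fluorescence, analysed in the positive direction against DMSO.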

[18] = BSK_3C_uPAR: BioMAP Diversity Plus: 3C Assay for Urokinase-type plasminogen activator receptor (uPAR) Biomarker Activity (AID 2282998); settings: BioMAP 3C HUVEC, uPAR biomarker ELISA; actives raise or lower the signal
Summary of the method: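 ELISA readout of uPAR on human vascular endothelium (umbilical vein primary cells), taken 24 h after chemical dosing. Increases and decreases are both fitted relative to DMSO vehicle.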

[19] = target: human Retinoic Acid Receptor beta (RARb), RARB (gene 5915) (UniProt P10826); assay: ATG_RARb_TRANS: Attagene TRANS-FACTORIAL HepG2 Assay for human Retinoic Acid Receptor beta (AID 2283004; active means hit-call score of the fitted dose curve at least 0.9, where 1 is the maximum)
Summary of the method: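 HepG2, transient MRTU transfection, NR–Gal4 chimera, 24 h treatment; RT-PCR plus CE fluorescence detection of reporter mRNA; gain of signal vs DMSO.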

[20] = target: Retinoic acid receptor alpha (Homo sapiens) (UniProt P10276); assay: ATG_RARa_TRANS: Attagene TRANS-FACTORIAL HepG2 Assay for human Retinoic Acid Receptor alpha (RARa) (AID 2283005; active means hit-call score of the fitted dose curve at least 0.9, where 1 is the maximum)
Summary of the method: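 HepG2 transiently transfected with multiplex GAL4-UAS reporter units including a human RARa–GAL4 chimera; 24 h compound exposure. Reporter mRNA quantified by RT-PCR, 6-FAM labeling and capillary electrophoresis; gain of signal versus DMSO.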

Measured: AC50

Chain of Myc proto-oncogene protein (Homo sapiens) (P01106 whole entry, looked up, the tested form may be a part): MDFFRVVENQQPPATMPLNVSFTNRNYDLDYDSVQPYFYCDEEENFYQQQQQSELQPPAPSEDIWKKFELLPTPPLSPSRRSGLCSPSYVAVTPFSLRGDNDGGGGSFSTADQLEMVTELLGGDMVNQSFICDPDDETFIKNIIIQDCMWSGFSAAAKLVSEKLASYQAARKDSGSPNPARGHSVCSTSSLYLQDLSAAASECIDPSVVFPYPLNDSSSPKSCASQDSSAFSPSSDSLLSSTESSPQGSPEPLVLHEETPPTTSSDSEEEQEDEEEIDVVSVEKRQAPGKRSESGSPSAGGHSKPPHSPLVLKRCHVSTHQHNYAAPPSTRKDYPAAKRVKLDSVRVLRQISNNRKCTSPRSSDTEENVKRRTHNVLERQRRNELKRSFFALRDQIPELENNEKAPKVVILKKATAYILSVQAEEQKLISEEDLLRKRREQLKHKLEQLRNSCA
Chain of Nuclear respiratory factor 1 (Homo sapiens) (Q16656 whole entry, looked up): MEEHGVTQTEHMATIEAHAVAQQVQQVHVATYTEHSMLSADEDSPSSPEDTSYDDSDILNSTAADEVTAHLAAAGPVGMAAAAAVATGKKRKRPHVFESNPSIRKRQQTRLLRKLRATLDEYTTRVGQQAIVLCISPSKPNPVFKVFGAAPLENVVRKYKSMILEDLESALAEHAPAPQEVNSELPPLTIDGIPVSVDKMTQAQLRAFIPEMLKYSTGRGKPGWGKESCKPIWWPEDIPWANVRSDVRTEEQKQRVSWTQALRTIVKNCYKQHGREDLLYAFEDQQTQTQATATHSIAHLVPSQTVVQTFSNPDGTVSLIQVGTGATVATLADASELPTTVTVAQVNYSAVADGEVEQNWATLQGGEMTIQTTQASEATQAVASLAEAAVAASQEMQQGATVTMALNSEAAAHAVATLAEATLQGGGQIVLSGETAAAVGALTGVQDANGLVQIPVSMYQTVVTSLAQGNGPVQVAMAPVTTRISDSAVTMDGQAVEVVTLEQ
Chain of human Retinoic Acid Receptor beta (RARb), RARB (gene 5915) (P10826 whole entry, looked up, the tested form may be a part): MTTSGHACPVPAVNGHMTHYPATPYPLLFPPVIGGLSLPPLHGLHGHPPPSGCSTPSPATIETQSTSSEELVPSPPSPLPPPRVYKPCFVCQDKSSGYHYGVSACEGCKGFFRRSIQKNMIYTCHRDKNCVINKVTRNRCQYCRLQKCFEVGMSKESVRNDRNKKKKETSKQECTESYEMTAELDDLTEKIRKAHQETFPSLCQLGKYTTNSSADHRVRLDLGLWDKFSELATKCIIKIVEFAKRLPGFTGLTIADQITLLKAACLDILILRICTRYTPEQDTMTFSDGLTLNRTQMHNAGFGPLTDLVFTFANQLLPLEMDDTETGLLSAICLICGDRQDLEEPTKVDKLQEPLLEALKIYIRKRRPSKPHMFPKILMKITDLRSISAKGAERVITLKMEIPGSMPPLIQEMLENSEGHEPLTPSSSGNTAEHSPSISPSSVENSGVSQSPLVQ
Chain of human Retinoic Acid Receptor gamma (RARg), RARG (gene 5916) (P13631 whole entry, looked up, the tested form may be a part): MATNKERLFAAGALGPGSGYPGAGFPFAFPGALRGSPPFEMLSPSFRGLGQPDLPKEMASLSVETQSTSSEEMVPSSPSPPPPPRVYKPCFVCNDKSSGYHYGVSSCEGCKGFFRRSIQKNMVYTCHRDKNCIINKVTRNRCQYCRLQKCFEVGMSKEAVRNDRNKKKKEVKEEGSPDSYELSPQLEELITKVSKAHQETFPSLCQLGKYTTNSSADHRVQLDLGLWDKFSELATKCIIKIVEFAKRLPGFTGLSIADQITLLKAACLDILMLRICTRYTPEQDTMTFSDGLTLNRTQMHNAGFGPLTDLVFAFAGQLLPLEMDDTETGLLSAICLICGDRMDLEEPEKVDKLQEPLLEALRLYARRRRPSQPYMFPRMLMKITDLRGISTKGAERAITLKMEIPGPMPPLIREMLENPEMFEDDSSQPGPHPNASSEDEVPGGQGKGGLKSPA
Chain of Peroxisome proliferator-activated receptor gamma (Homo sapiens) (P37231 whole entry, looked up, the tested form may be a part): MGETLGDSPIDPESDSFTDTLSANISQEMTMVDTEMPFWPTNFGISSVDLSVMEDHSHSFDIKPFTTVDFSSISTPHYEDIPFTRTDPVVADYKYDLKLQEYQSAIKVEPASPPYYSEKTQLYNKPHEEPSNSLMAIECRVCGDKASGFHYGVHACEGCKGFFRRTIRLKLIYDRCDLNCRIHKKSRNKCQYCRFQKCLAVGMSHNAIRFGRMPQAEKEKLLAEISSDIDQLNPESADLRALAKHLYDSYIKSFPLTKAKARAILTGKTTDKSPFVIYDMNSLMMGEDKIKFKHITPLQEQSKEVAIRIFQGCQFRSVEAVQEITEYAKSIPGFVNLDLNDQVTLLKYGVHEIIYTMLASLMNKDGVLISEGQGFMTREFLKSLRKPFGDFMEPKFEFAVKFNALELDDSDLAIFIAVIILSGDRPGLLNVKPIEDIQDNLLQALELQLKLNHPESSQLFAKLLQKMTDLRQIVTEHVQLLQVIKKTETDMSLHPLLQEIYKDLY
Chain of Cellular tumor antigen p53 (Homo sapiens) (P04637 whole entry, looked up): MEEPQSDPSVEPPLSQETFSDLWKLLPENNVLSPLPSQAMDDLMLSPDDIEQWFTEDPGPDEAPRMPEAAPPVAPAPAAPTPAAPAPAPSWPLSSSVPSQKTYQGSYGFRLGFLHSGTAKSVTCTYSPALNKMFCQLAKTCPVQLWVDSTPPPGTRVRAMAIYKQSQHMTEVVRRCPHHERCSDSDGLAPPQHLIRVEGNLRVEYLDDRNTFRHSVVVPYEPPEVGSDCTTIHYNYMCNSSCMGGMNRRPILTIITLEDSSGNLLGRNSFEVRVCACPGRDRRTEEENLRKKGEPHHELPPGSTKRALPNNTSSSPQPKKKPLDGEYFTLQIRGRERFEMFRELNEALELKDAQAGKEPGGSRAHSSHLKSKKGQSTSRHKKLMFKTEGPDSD
Chain of Nuclear receptor subfamily 1 group I member 2 (Homo sapiens) (O75469 whole entry, looked up, the tested form may be a part): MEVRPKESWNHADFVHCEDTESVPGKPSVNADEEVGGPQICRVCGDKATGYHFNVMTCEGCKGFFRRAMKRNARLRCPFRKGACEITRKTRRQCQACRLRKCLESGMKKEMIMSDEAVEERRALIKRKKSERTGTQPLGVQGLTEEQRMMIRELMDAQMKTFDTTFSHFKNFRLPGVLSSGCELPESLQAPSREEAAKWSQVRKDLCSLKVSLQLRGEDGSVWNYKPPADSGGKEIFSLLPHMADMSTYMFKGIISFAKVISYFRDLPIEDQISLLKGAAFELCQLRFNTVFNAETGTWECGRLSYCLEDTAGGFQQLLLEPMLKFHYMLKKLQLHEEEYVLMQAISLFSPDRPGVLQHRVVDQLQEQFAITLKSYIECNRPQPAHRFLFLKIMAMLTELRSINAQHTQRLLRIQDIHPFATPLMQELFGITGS
Chain of human Peroxisome Proliferator-activated Receptor delta (PPARd), PPARD (gene 5467) (Q03181 whole entry, looked up, the tested form may be a part): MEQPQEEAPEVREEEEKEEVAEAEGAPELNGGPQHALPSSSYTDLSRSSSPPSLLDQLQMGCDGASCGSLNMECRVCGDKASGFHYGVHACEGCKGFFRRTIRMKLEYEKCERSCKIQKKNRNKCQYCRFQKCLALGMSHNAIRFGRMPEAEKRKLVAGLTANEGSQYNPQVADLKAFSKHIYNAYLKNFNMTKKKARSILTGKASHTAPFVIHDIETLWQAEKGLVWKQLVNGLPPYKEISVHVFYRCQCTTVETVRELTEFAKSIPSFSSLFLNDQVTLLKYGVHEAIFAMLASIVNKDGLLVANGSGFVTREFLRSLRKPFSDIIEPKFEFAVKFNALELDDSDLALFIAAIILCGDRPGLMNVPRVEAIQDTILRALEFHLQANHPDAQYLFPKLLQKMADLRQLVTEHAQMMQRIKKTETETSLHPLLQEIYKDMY
Chain of human Peroxisome Proliferator-activated Receptor alpha (PPARa), PPARA (gene 5465) (Q07869 whole entry, looked up): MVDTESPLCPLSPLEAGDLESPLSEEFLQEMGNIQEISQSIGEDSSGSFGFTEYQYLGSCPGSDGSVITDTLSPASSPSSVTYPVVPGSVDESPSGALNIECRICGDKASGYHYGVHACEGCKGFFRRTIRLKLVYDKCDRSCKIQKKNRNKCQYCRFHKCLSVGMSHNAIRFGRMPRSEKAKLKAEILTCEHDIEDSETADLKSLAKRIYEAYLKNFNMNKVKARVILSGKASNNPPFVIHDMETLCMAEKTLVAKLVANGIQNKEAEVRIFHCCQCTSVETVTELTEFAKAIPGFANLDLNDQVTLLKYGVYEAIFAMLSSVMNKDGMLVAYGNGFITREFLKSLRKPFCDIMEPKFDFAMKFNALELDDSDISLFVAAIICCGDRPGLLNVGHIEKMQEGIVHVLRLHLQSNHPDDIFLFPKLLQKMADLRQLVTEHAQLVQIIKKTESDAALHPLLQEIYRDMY
Chain of Retinoic acid receptor alpha (Homo sapiens) (P10276 whole entry, looked up, the tested form may be a part): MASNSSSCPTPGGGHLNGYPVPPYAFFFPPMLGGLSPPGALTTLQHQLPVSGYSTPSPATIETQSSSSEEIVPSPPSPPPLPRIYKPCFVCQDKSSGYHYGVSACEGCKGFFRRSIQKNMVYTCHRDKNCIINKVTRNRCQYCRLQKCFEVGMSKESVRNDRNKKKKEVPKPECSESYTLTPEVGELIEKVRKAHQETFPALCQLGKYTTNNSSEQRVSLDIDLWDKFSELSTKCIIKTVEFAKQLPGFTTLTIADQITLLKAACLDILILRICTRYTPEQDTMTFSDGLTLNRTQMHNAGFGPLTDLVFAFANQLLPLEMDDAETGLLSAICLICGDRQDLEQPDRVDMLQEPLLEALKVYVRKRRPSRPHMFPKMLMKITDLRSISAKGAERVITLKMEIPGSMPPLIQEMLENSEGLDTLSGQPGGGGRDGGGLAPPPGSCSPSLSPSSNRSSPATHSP

CCCCCCOC(=O)c1ccccc1C(=O)OCCCCCC
active: [5] 16.2 µM | [12] 14.6 µM | [13] 12.9 µM | [14] 4.17 µM
not listed: [15] | [16] | [17] | [18] | [19] | [20]
inactive: all other assays above

CC(C)(O)C(=O)Nc1ccc([N+](=O)[O-])c(C(F)(F)F)c1
inactive: [1] | [2] | [3] | [5] | [6] | [7] | [15] | [8] | [9] | [10] | [16] | [12] | [14] | [17]
active: [5] 45.1 µM and 15.9 µM and 54.5 µM | [6] 38.9 µM | [14] 21.2 µM

O=C(N[C@H]1CN2CCC1CC2)c1cc2ccoc2cn1
not listed: [11] | [13] | [15] | [17] | [18] | [19] | [20]
inactive: all other assays above

CN(C)c1nc(=O)n(C2CCCCC2)c(=O)n1C
inactive: [1] | [2] | [3] | [5] | [6] | [18] | [8] | [9] | [16] | [12] | [13]

Oc1ccc(Cl)cc1Cl
active: [5] 36.3 µM
not listed: [4] | [11] | [14] | [15] | [16] | [17] | [19] | [20]
inactive: all other assays above

Clc1ccc(C(Cl)(Cl)Cl)cc1
not listed: [4] | [11] | [17] | [18] | [19] | [20]
inactive: all other assays above

OCC(O)CO
inactive: [1] | [2] | [3] | [4] | [5] | [6] | [7] | [11] | [19] | [20] | [13] | [14] | [17]
active: [10] 36.7 µM | [13] 50 µM

O=C(NC(=O)c1cc(F)c(F)cc1Cl)Nc1cc(F)ccc1N1CCC(C(=O)O)CC1
active: [5] 16.5 µM | [13] 0.954 µM
not listed: [4] | [11] | [15] | [16] | [17] | [19] | [20]
inactive: all other assays above

C1CC2OC2CC1C1CO1 (configuration not stated)
inactive: [1] | [2] | [3] | [4] | [6] | [7] | [8] | [9] | [16] | [12]
active: [5] 123 µM

Cc1ccccc1CO[C@@H]1C[C@@]2(C(C)C)CC[C@]1(C)O2
active: [5] 2.86 µM | [13] 32.3 µM | [14] 5.24 µM
not listed: [7] | [10] | [18]
inactive: all other assays above
